Measured values published in PubChem BioAssay (EPA / NIEHS).
Where a structure was tested more than once in an assay, its records may differ in their call. Active and inactive are the calls of the source. Rule for the calls: active = hit-call score of the fitted dose curve at least 0.9, where 1 is the maximum; inactive = score below 0.9.

How the values were obtained:
[1] = ATG_CMV_CIS: Attagene CIS-FACTORIAL HepG2 Assay for human CMV (Internal Marker) (AID 2282928); settings: HepG2 CMV promoter reporter, transcription factor profiling; actives raise or lower the signal;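 note: endpoint acts as a background internal control marker rather than a target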
Summary of the method: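 Bidirectional fits against DMSO are applied to reporter mRNA, read by RT-PCR with capillary electrophoresis, from HepG2 cells exposed 24 h. The endpoint serves as an internal CMV background marker within the cis-factorial reporter panel.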

[2] = ATG_DR4_LXR_CIS: Attagene CIS-FACTORIAL HepG2 Assay for human Liver X Receptor (LXR), DR4 submotif (AID 2282929); settings: HepG2 Attagene DR4 cis-reporter, mRNA transcription; actives raise or lower the signal
Summary of the method: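 After transient transfection with multiplexed cis-promoter reporter units, HepG2 cells received test chemicals for 24 h. Reporter mRNA induction, detected by fluorescence after RT-PCR and capillary electrophoresis, was scored relative to DMSO.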

[3] = molecular target: Aryl hydrocarbon receptor (Homo sapiens) (UniProt P35869); experiment: ATG_Ahr_CIS: Attagene CIS-FACTORIAL HepG2 Assay for human Aryl Hydrocarbon Receptor (Ahr) (AID 2282930); settings: HepG2 AhR cis-factorial reporter transcription; actives raise or lower the signal
Summary of the method: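 HepG2 cells transiently transfected with cis-element-driven multiplexed reporter transcription units; endogenous transcription factor activity measured as reporter mRNA 24 h after dosing. RT-PCR, 6-FAM labelling, HpaI digestion, capillary electrophoresis; bidirectional fitting versus DMSO baseline.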

[4] = ATG_AP_1_CIS: Attagene CIS-FACTORIAL HepG2 Assay for human Activator Protein 1 (AP-1) (AID 2282931); settings: HepG2 Attagene cis-factorial AP-1 reporter mRNA; actives raise or lower the signal
Summary of the method: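 After 24 h incubation with test chemical, RNA from transfected HepG2 cells was reverse-transcribed, amplified, fluorescently labelled and digested before capillary electrophoresis. Reporters were driven by cis-regulatory promoters; activity fitted bidirectionally versus DMSO.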

[5] = ATG_AP_2_CIS: Attagene CIS-FACTORIAL HepG2 Assay for human Activator Protein 2 (AP-2) (AID 2282932); settings: HepG2 AP-2 cis-reporter, Attagene transcription factor profiling; actives raise or lower the signal
Summary of the method: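 Cells (HepG2) transfected with promoter-driven reporter constructs, treated 24 h. Total RNA reverse-transcribed, reporter cDNA PCR-amplified, FAM-labelled by primer extension, digested, resolved by capillary electrophoresis. Activity fitted both directions versus DMSO.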

[6] = ATG_BRE_CIS: Attagene CIS-FACTORIAL HepG2 Assay for human Bone Morphogenetic Protein (BMP) Response Element (BRE) (AID 2282933); settings: HepG2 BMP response element reporter, Attagene transcription factor profiling; actives raise or lower the signal
Summary of the method: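 After a 24 h chemical treatment, transiently transfected HepG2 cells were lysed for RNA; reporter transcripts were quantified by fluorescent RT-PCR and capillary electrophoresis, normalised to DMSO.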

[7] = molecular target: Retinoic acid receptor alpha (Homo sapiens) (UniProt P10276); experiment: ATG_DR5_RAR_CIS: Attagene CIS-FACTORIAL HepG2 Assay for human Retinoic Acid Receptor Alpha (RARE), DR5 submotif (AID 2282934); settings: HepG2 Attagene cis-factorial RARE DR5 reporter, mRNA; actives raise or lower the signal;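 for AC50: reporter responds to endogenous RAR alpha beta and gamma in HepG2 not RARA alone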
Summary of the method: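 HepG2 cells transiently transfected with multiplexed reporter units under cis (DR5 RARE) promoters, so endogenous transcription factor activity is measured. After 24 h compound exposure, reporter mRNA is quantified by RT-PCR with fluorescent labelling and capillary electrophoresis; bidirectional fitting versus DMSO.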

[8] = molecular target: Transcription factor E2F1 (Homo sapiens) (UniProt Q01094); experiment: ATG_E2F_CIS: Attagene CIS-FACTORIAL HepG2 Assay for human E2F Transcription Factor 1 (AID 2282935); settings: HepG2 Attagene cis-reporter, E2F reporter RNA transcripts; actives raise or lower the signal
Summary of the method: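 First, HepG2 cells were transfected with reporter transcription units. Next, they were dosed for 24 h. Then RNA was isolated, converted to cDNA, PCR-amplified, FAM-labeled, HpaI-digested and analyzed by capillary electrophoresis.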

[9] = ATG_E_Box_CIS: Attagene CIS-FACTORIAL HepG2 Assay for human Enhancer Box (E-box) (AID 2282936); settings: HepG2 E-box cis-reporter transcription, actives raise or lower the signal
Summary of the method: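 Endogenous transcription factor activity was sensed in human HepG2 liver cells through transfected cis-promoter reporter units. After 24 h of dosing, total RNA was reverse-transcribed and reporter cDNA resolved by capillary electrophoresis.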

[10] = ATG_M_61_CIS: Attagene CIS-FACTORIAL HepG2 Assay for M61 Transcription Factor (Internal Marker) (AID 2282937); settings: HepG2 Attagene CIS-FACTORIAL M61 internal marker reporter; actives raise or lower the signal
Summary of the method: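 Using transiently transfected HepG2 liver cells, reporter transcript levels were assessed 24 h post-dosing by RT-PCR and capillary electrophoresis. Changes in either direction were fitted relative to DMSO controls.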

[11] = ATG_EGR_CIS: Attagene CIS-FACTORIAL HepG2 Assay for human Early Growth Response 1 (EGR1) (AID 2282938); settings: HepG2 Attagene CIS-FACTORIAL EGR reporter mRNA; actives raise or lower the signal
Summary of the method: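 Fluorescent capillary-electrophoresis signal of reporter cDNA fragments serves as read-out. HepG2 cells bear transiently transfected cis-promoter reporter units and are exposed 24 h; gain- or loss-of-signal is fitted against DMSO.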

[12] = ATG_Ets_CIS: Attagene CIS-FACTORIAL HepG2 Assay for human Erythroblast Transformation Specific (ETS) (AID 2282941); settings: HepG2 ETS cis-reporter transcription, actives raise or lower the signal
Summary of the method: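 Endogenous transcription factor activity read as reporter mRNA via RT-PCR and capillary electrophoresis, with gain or loss fitted bidirectionally against DMSO. Human HepG2 liver cells, transiently transfected CIS reporter constructs, 24 h exposure.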

[13] = molecular target: Hepatocyte nuclear factor 3-beta (Homo sapiens) (UniProt Q9Y261); experiment: ATG_FoxA2_CIS: Attagene CIS-FACTORIAL HepG2 Assay for human Forkhead box A2 (FOXA2) (AID 2282942); settings: HepG2 cis-reporter transcription factor activity, 24 h; actives raise or lower the signal
Summary of the method: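 Fluorescence signal of reporter cDNA fragments, separated by capillary electrophoresis, reflects endogenous transcription factor activity in transfected HepG2 after 24 h. Both increases and decreases fitted against DMSO.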

[14] = ATG_FoxO_CIS: Attagene CIS-FACTORIAL HepG2 Assay for human Forkhead box O (FoxO) (AID 2282943); settings: HepG2 Attagene cis-reporter, FoxO element, mRNA; actives raise or lower the signal
Summary of the method: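 HepG2 cells transiently transfected with cis-promoter-driven multiple reporter transcription units; 24 h after chemical dosing, reporter mRNA quantified by RT-PCR, fluorescent primer extension, HpaI digestion and capillary electrophoresis. Bidirectional fitting versus DMSO baseline.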

[15] = ATG_GATA_CIS: Attagene CIS-FACTORIAL HepG2 Assay for human GATA Binding Protein (AID 2282944); settings: HepG2 GATA cis-element reporter, Attagene multiplex mRNA; actives raise or lower the signal
Summary of the method: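 Measures endogenous transcription factor-driven reporter mRNA in HepG2 cells transiently carrying cis-regulated constructs. 24 h dosing; RNA via oligo(dT) reverse transcription, PCR, HpaI digestion, capillary electrophoresis; fitted relative to DMSO.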

[16] = ATG_GLI_CIS: Attagene CIS-FACTORIAL HepG2 Assay for human Zinc Finger Protein GLI1 (AID 2282945); settings: HepG2, Attagene cis-factorial reporter mRNA, GLI element; actives raise or lower the signal
Summary of the method: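 HepG2 cells transiently transfected with cis-promoter multiplexed reporter units report endogenous transcription factor activity. After 24 h chemical exposure, reporter mRNA was quantified by RT-PCR, 6-FAM labelling, HpaI digestion and capillary electrophoresis, with bidirectional fitting against DMSO.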

[17] = ATG_M_19_CIS: Attagene CIS-FACTORIAL HepG2 Assay for M19 Transcription Factor (Internal Marker) (AID 2282939); settings: HepG2 Attagene CIS-FACTORIAL M19 internal marker reporter; actives raise or lower the signal
Summary of the method: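 In this multiplexed cell assay, transiently transfected HepG2 reporter units report endogenous transcription-factor activity; after 24 hours of treatment, labelled reporter cDNA fragments are quantified by capillary electrophoresis and fitted bidirectionally against DMSO.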

[18] = ATG_ERE_CIS: Attagene CIS-FACTORIAL HepG2 Assay for Estrogen Response Element (ERE) (AID 2282940); settings: HepG2 ERE cis-reporter, Attagene RNA transcript; actives raise or lower the signal
Summary of the method: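 Measuring endogenous transcription factor output, the assay doses transfected HepG2 cells for 24 hours and quantifies reporter transcripts by fluorescent RT-PCR and capillary electrophoresis, with DMSO as baseline.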

[19] = molecular target: Bile acid receptor (Homo sapiens) (UniProt Q96RI1); experiment: ATG_IR1_CIS: Attagene CIS-FACTORIAL HepG2 Assay for human Nuclear Receptor Subfamily 1 Group H Member 4 (NR1H4), IR1 submotif (AID 2282946); settings: IR1 reporter transcription, actives raise or lower the signal
Summary of the method: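 Readout: reporter transcript levels by RT-PCR with fluorescent capillary electrophoresis, from HepG2 cells transiently transfected with multiplexed cis-regulated reporters and dosed 24 h. Gain- or loss-of-signal fitted versus DMSO negative control.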

[20] = ATG_GRE_CIS: Attagene CIS-FACTORIAL HepG2 Assay for human Glucocorticoid Response Elements (GRE) (AID 2282947); settings: HepG2 GRE cis-reporter, Attagene multiplex mRNA; actives raise or lower the signal
Summary of the method: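 Cells (HepG2) bearing transfected cis-promoter reporter transcription units were treated with chemical for 24 hours. Reporter mRNA was measured via RT-PCR with capillary electrophoresis, and activity was fitted in both directions relative to DMSO.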

Measured: AC50

Sequence of Transcription factor E2F1 (Homo sapiens) (Q01094 whole entry, looked up): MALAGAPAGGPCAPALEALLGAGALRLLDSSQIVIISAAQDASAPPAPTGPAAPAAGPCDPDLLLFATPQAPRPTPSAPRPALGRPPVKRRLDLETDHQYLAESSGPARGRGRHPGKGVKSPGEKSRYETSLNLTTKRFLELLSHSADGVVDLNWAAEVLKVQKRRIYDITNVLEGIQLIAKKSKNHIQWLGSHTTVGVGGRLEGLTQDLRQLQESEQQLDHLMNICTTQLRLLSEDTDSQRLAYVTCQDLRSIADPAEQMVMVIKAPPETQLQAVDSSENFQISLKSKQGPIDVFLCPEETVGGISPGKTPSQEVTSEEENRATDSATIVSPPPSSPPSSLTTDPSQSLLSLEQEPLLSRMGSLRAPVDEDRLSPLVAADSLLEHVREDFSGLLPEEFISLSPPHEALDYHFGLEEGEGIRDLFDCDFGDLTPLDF
Sequence of Aryl hydrocarbon receptor (Homo sapiens) (P35869 whole entry, looked up): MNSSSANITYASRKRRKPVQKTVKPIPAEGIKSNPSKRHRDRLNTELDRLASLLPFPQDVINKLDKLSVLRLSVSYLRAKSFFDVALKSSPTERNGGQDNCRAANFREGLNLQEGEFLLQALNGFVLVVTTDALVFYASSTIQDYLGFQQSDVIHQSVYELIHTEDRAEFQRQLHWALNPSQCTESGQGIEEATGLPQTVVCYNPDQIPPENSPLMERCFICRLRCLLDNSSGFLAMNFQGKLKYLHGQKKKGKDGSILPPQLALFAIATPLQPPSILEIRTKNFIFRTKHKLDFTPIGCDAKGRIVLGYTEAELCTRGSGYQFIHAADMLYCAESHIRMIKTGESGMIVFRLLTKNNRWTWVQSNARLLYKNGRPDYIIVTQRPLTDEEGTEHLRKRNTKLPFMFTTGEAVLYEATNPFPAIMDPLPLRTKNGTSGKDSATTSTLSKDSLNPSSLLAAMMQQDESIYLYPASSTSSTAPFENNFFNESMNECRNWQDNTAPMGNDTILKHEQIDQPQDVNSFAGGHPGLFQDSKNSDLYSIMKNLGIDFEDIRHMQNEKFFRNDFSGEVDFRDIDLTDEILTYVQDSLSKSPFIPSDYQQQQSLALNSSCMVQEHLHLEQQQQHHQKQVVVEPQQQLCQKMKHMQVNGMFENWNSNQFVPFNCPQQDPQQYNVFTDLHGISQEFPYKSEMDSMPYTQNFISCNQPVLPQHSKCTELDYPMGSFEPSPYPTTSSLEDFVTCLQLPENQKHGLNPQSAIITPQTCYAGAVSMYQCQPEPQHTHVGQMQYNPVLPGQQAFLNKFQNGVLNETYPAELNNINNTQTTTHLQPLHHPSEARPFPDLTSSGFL
Sequence of Bile acid receptor (Homo sapiens) (Q96RI1 whole entry, looked up): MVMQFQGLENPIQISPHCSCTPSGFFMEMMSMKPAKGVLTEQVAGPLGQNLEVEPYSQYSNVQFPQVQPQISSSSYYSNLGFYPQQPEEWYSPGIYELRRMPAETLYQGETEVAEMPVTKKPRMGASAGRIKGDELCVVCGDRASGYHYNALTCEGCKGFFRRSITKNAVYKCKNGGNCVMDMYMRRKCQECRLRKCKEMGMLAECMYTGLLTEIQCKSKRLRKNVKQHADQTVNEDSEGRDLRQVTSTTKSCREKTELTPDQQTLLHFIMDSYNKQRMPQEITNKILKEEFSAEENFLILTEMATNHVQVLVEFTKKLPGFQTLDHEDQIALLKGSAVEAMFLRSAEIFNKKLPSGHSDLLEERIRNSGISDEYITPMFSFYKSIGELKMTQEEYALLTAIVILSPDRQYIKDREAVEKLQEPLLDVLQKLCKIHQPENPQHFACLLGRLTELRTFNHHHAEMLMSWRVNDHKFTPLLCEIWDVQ
Sequence of Hepatocyte nuclear factor 3-beta (Homo sapiens) (Q9Y261 whole entry, looked up, the tested form may be a part): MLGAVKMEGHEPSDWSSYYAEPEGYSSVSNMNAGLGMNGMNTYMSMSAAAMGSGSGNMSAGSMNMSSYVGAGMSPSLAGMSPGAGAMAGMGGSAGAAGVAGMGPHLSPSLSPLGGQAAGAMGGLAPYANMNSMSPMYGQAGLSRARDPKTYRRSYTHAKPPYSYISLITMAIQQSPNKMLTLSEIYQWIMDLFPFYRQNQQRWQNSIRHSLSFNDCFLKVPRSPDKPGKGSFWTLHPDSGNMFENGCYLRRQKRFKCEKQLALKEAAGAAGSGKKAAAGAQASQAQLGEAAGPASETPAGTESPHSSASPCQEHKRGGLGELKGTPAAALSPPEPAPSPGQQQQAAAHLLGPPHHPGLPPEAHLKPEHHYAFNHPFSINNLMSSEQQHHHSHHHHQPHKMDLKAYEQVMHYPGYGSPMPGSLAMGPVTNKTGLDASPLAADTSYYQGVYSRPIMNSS
Sequence of Retinoic acid receptor alpha (Homo sapiens) (P10276 whole entry, looked up): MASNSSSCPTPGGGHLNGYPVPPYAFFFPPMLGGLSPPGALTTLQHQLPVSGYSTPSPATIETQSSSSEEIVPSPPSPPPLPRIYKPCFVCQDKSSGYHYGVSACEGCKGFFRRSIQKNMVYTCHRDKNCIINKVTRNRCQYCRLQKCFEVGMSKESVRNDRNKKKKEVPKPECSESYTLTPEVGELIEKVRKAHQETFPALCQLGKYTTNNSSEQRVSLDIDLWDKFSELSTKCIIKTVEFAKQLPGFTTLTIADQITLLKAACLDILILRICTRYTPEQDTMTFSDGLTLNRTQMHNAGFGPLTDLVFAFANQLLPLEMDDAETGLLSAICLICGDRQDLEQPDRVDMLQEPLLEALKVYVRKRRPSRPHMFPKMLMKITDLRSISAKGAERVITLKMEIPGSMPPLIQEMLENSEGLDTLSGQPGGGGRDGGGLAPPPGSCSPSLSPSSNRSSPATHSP

CC[N+](CC)(CC)CC
not listed: [17] | [18] | [19] | [20]
inactive: all other assays above

CCCCOC(C)=O
inactive: [1] | [2] | [3] | [4] | [5] | [6] | [7] | [8] | [9] | [10] | [17] | [18] | [12] | [14] | [15] | [16]
active: [15] 154 µM

C=CCN=C=S
not listed: [11] | [17] | [20]
inactive: all other assays above

Nc1cccnc1
not listed: [13] | [17] | [19] | [20]
inactive: all other assays above

O=c1[nH]c(=O)n(Cl)c(=O)n1Cl
not listed: [7] | [18] | [19]
inactive: all other assays above

[Cl][Sn]([c]1ccccc1)([c]1ccccc1)[c]1ccccc1
active: [2] 0.67 µM | [3] 1.09 µM | [5] 0.503 µM | [7] 0.227 µM | [9] 0.252 µM | [11] 0.257 µM | [18] 0.014 µM | [14] 0.308 µM | [15] 1.2 µM | [16] 0.221 µM
inactive: [1] | [4] | [6] | [8] | [10] | [12] | [20]

Cc1cc(Cl)ccc1OCCCC(=O)O
not listed: [17] | [18]
inactive: all other assays above

Nc1ccc(Br)cc1
active: [3] 25.4 µM
not listed: [17] | [18]
inactive: all other assays above

O=C1c2ccccc2C(=O)C1C(=O)C(c1ccccc1)c1ccc(Cl)cc1 (stereo unspecified)
inactive: [2] | [5] | [8] | [9] | [18] | [15] | [20]
active: [1] 13.7 µM | [3] 8.72 µM | [4] 5.27 µM | [6] 5.02 µM | [7] 8.58 µM | [10] 88.4 µM | [11] 13.1 µM | [12] 182 µM | [14] 54.6 µM | [16] 166 µM

c1ccc2c(c1)Oc1ccccc1O2
active: [3] 0.667 µM
not listed: [17] | [18]
inactive: all other assays above

Oc1cccc(-c2ccccc2)c1
active: [1] 67.7 µM | [4] 65.1 µM | [6] 73.5 µM
not listed: [11] | [18] | [19]
inactive: all other assays above

O=C(Cl)OCCOCCOC(=O)Cl
not listed: [11] | [19]
inactive: all other assays above

Brc1c(Br)c(Br)c(Oc2c(Br)c(Br)c(Br)c(Br)c2Br)c(Br)c1Br
not listed: [11] | [18]
inactive: all other assays above

NC(=O)CCl
not listed: [11] | [20]
inactive: all other assays above

FC(F)OCC(F)(F)C(F)(F)F
not listed: [11] | [13]
inactive: all other assays above

OC(Cc1ccccc1Cl)(Cn1cncn1)C1(Cl)CC1 (stereo unspecified)
not listed: [11] | [14] | [17] | [20]
inactive: all other assays above
